# PAFAH1B2 FP inh: blocks human PAF acetylhydrolase 1b catalytic subunit 2; P68402; recombinant PAFAH1B2, FP-rhodamine activity probe, fluorescence polarization; inhibition, % at 3.39 µM; 340,000 tested, 1.2% active;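 active means inhibition above the mean of all tested compounds plus 3 SD, cut at about 24% in these data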;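 further: 0% = enzyme with DMSO and 100% = wells lacking PAFAH1B2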
# PAFAH2 FP inh: inhibitors of human PAFAH2 | 340,000 tested, 0.99% active | inhibition, % at 3.39 µM | Q99487 | recombinant PAFAH2, FP-rhodamine activity probe, fluorescence polarization | AID 492956;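 active means inhibition above the mean over all tested compounds plus 3 SD, cut at about 30% in these data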;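 further: inhibitors block probe labeling of enzyme so polarization drops; 0% = enzyme with DMSO and 100% = wells lacking PAFAH2 protein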
# pPAFAH FP inh: pPAFAH (human) enzyme inhibition. inhibition, % at 3.39 µM. recombinant pPAFAH, FP-rhodamine probe fluorescence polarization. AID 463082. Q13093. 330,000 tested, 1.5% active;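 active means inhibition above the mean inhibition across the screen plus 3 SD, cut at about 25% in these data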;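 further: inhibitors block binding of the rhodamine activity-based probe so polarization drops; 0% = enzyme with DMSO and 100% = wells lacking pPAFAH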
# Target sequence (Q13093 whole entry, looked up): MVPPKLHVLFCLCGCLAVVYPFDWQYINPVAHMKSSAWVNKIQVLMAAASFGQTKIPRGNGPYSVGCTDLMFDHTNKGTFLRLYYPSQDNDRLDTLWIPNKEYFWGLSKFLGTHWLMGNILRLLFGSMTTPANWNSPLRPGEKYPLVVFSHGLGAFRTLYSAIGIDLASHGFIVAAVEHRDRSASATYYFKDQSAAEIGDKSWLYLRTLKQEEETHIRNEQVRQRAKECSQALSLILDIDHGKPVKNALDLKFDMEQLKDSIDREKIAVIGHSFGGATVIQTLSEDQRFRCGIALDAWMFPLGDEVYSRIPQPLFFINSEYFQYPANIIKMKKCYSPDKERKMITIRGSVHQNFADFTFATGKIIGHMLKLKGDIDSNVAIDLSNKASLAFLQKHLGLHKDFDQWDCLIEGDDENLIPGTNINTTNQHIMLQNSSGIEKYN
# PME-1 inh: PME-1 (human) inhibition | recombinant PME-1, FP-Rh probe fluorescence polarization | inhibition, % at 5.9 µM | 320,000 tested, 0.53% active;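 active means inhibition above the campaign mean of all compounds plus 3 SD, cut at about 26% in these data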;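 further: competitive labeling of PME-1 active site by serine hydrolase directed probe; 0% = PME-1 with DMSO and 100% = wells lacking PME-1 enzyme; inhibitors block probe labeling so polarization falls and inhibition rises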
# PAFAH1B3 FP inh: blocks human PAF acetylhydrolase 1B catalytic subunit 3. 340,000 tested, 0.28% active. inhibition, % at 3.39 µM. recombinant PAFAH1B3, FP-rhodamine probe, fluorescence polarization;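 active means inhibition above the screen-wide average of all tested compounds plus 3 SD, cut at about 25% in these data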;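 further: 0% = enzyme with DMSO only and 100% = wells lacking PAFAH1B3 protein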
# Fam108B counter: counter-screen for RBBP9 inhibitors: inhibitors of mouse Fam108B; AID 1947; 300,000 tested, 0.33% active; inhibition, % at 9.51 µM; recombinant Fam108B, FP-Rh probe fluorescence polarization;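 active means inhibition above the screen mean inhibition plus 3 SD, computed separately per campaign, cut at about 18% in these data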;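 further: inhibitors lower polarization as less probe binds the enzyme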
# * marks the source's active call; other numbers are inactive results; . = no result given. Hits are enriched below; roughly 2.8% of the tested compounds scored in any of these assays.
SMILES,PAFAH1B2 FP inh,PAFAH2 FP inh,pPAFAH FP inh,PME-1 inh,PAFAH1B3 FP inh,Fam108B counter
O=C(CCCN1C(=O)/C(=C/c2ccccc2Cl)SC1=S)NNC(=O)c1ccccc1,0,4,32*,3,-1,-4
CCC(C)NC(=O)[C@H]1N2C(=O)c3c(ccc(OC)c3OC)C2SC1(C)C (stereo partly drawn),5,-11,6,-1,6,-4
CCCCC[C@@H]1C=C(C(=O)O)[C@H](c2ccc(Br)cc2)N1S(=O)(=O)c1ccc(C)cc1,27*,4,4,.,0,.
CN1CCN(CCC=C2c3ccccc3Sc3ccc(S(=O)(=O)N(C)C)cc32)CC1,0,12,28*,10,3,-1
COc1ccc(S(=O)(=O)N2CCCCCC2)cc1C(=O)NCc1ccccc1Cl,0,6,.,.,3,.
Cc1nnc(SCC(=O)N(Cc2ccccc2)C(C)(C)C)[nH]c1=O,25*,4,0,2,7,0
O=C(O)CNC(=O)C12CC3CC(CC(Cl)(C3)C1)C2,33*,0,2,0,7,3
CC(=O)N1CCN(c2ccc(NC(=S)NC(=O)COc3ccc(C(C)(C)C)cc3)cc2)CC1,2,-9,13,40*,-2,0
COc1ccc(NC(=O)CSc2nnc(Cc3cccn3C)n2-c2ccc(C)cc2)cc1OC,3,3,32*,1,4,-1
C=CCSc1nc(=O)n2ccc(C)cc2n1,-3,15,27*,0,3,0
COCCN(C(=O)c1ccc(OCC(C)C)cc1)c1c(N)n(Cc2ccccc2)c(=O)[nH]c1=O,0,-14,31*,6,-10,1
O=C(COC(=O)c1ccccc1Br)Nc1cc(S(=O)(=O)N2CCOCC2)ccc1N1CCCC1,4,12,8,54*,8,4
Cc1ccc(C(C)(C)NC(=O)C2CCC(=O)N(Cc3ccccc3F)C2)cc1 (stereo not drawn),2,3,-1,4,0,-1
O=C(OCc1ccccc1)/C(=C/c1ccccc1Cl)NC(=O)c1ccco1,2,-7,8,-8,-4,3
COc1ccc(C2=NNC(=O)C2(C)Br)cc1 (stereo not drawn),1,-8,.,.,-1,.
Cc1cc(C)cc(N(CC(=O)NCCSCc2ccccc2)S(C)(=O)=O)c1,6,8,31*,2,-2,2
CCn1c(=O)c2cc(C(=O)Nc3ccc(OC)cc3OC)sc2c2ccccc21,0,4,2,32*,4,-1
Cc1cc(C(=O)OCC(=O)NCc2cccs2)ccc1[N+](=O)[O-],5,19,31*,.,5,.
Cc1cccc(C)c1NC(=O)CN1CCN(C(=O)CNC(=O)c2ccc(N3CCCC3=O)cc2)CC1,6,-2,-2,-4,14,.
O=C1C(Nc2ccccc2)=C(NS(=O)(=O)c2ccccc2)C(=O)c2ccccc21,20,7,10,4,8,5
CC(=O)c1c(C)[nH]c(C(=O)OCc2nnc(-c3ccccc3)o2)c1C,-3,26,-1,-1,4,2
COc1ccccc1NS(=O)(=O)c1ccc(C)c(C(=O)NC2CCN(Cc3ccccc3)CC2)c1,1,-7,.,.,0,.
CCCCn1c(SCC(=O)N(CC)C2CCS(=O)(=O)C2)nc2cc(S(N)(=O)=O)ccc21 (stereo not drawn),6,-2,2,1,3,-2
COc1ccc2nc(Nc3sc4c(c3C(N)=O)CCCC4)sc2c1,10,0,26*,24,19,4
COC(=O)c1ccsc1NS(=O)(=O)c1ccccc1,5,0,28*,1,5,-1
SMILES,PAFAH1B2 FP inh,PAFAH2 FP inh,pPAFAH FP inh,PME-1 inh,PAFAH1B3 FP inh,Fam108B counter
O=C(COC(=O)c1ccccc1Br)NC1CCCCCCC1,12,86*,32*,.,14,.
CCOC(=O)Nc1sc(C)c(C)c1C(=O)OCC,3,-4,4,2,18,1
O=C(c1ccccc1Oc1ccc(C(F)(F)F)cc1[N+](=O)[O-])N1CCOCC1,3,-2,1,1,-1,2
CC(C)CNC(=O)c1cccc(NC(=O)CSc2ccc(Cl)cc2)c1,30*,-3,3,1,7,3
Cc1cc(=O)n2[nH]c(SCc3c(F)cccc3Cl)nc2n1,6,21,-1,-4,-1,2
O=C(Cc1ccccc1Cl)N1CCN(c2ncccn2)CC1,-1,-2,3,-3,9,4
Nc1[nH]n(-c2ccccc2)c(=O)c1N=Nc1ccccc1,5,4,10,24,10,10
Cc1ccc(F)cc1NC(=O)CSc1ncccn1,2,-2,3,-2,2,-3
COc1cccc(CNC(=O)CCn2ccc3cc(S(=O)(=O)N4CCC(C)CC4)ccc32)c1,25*,4,4,2,7,12
CN1C(=O)C2(CCCCC2)C1c1ccccc1 (stereo not drawn),9,-1,-1,.,0,.
Cc1ccccc1NS(=O)(=O)c1ccc(C2CNC(=O)C2)cc1 (stereo not drawn),4,-1,33*,5,4,2
COc1cc(/C=C/C(=O)OCC(=O)Nc2ccc(S(N)(=O)=O)cc2)ccc1O,-1,-3,4,-5,3,1
Oc1ccc(Br)cc1CNc1cccc2cccnc12,7,-4,24,11,16,4
Cn1c(=O)c2c(nc(N3CCOCC3)n2CC(=O)C23CC4CC(CC(C4)C2)C3)n(C)c1=O,27*,-5,3,-2,11,0
O=C(O)COc1ccc(Br)cc1C(c1c(C(=O)O)[nH]c2ccccc12)c1c(C(=O)O)[nH]c2ccccc12,53*,20,7,0,7,7
O=C(O)c1ccccc1Nc1ccccc1C(=O)O,-1,-1,3,4,-3,-2
CCOC(=O)CNC(=O)Cc1ccc(Cl)cc1,9,-1,7,4,2,-1
CN(Cc1ccccc1)C(=O)c1ccccc1N(C)S(=O)(=O)c1ccccc1,2,9,.,.,3,.
Cc1nc(SCCc2ccccc2)[nH]c(=O)c1C,6,2,27*,-1,7,3
COc1cc(Br)cc2cc(C(=O)N3CCOCC3)c(=O)oc12,3,3,-5,5,9,2
O=C(COC(=O)c1cccc(O)c1)Nc1ccc(N2CCOCC2)cc1,0,8,1,2,8,.
Cc1ccc(SCC(=O)OCC(=O)N2CCN(C(=O)c3ccco3)CC2)c(C)c1,12,16,34*,1,3,-2
O=C(Cc1ccc(Cl)cc1)OCc1nnc(-c2ccccc2)o1,6,-1,12,0,-4,2

# Assay outcomes deposited in PubChem by The Scripps Research Institute Molecular Screening Center.
